SMILES strings stand for the structures. The whole screen tested about 360,000 compounds, of which about 1,200 (0.33%) were called active. Many of the other results were omitted from the sample, so actives are more common in it than they were. A number with no mark means an inactive call. Cut-off read from the data, not from the text of the source: active = inhibition above about 37%; inactive = the rest.

For 58 molecules, inhibition results are on record in PubChem BioAssay AID602429 (Sanford-Burnham Center for Chemical Genomics, 2012).

Sequence of Small ubiquitin-related modifier 1 (Homo sapiens) (P63165 whole entry, looked up): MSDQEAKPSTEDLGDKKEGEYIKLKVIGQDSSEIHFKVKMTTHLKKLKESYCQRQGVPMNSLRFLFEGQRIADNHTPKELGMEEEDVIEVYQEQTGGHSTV

This assay concerns the target Small ubiquitin-related modifier 1 (Homo sapiens) (UniProt P63165). Put plainly: modulators of SUMO1 protein-protein interactions, primary screen, biochemical, uHTS (AID 602429). To be noted: SUMO1 binding to a labelled peptide, TR-FRET, 1 h; at 20 µM; active compounds read high. (Time-resolved FRET reads energy transfer from a long-lived donor to a nearby acceptor.)
Turning to `O=C(COC(=O)c1cccc(Cl)c1)Nc1ccc2[nH]c(=O)[nH]c2c1`, the inhibition – broadly, the relative decrease from the control value, in per cent – is 3.54%.
Regarding `COc1nc(Oc2ccc(=O)n(C)n2)nc(N(C)C)n1`, the inhibition is -2.1%.
As to `CCCCN(C)CCNC(=O)C1CCCN(S(=O)(=O)c2cccc3nsnc23)C1` (stereo not drawn), the inhibition is -32.8%.
Take `O=C(NNC(=S)NC(=O)c1cn(-c2ccccc2)nc1-c1ccccc1)c1ccncc1`: the inhibition is 7.64%.
For the molecule `C=C(Br)CN1CCN(CC(=C)Br)CC1`, the inhibition was 1.02%.
For `Cc1nnc(SCC(=O)Nc2ccc(S(=O)(=O)Nc3ccc(Cl)nn3)cc2)s1`, the inhibition was 25.2%.
For `CCOC(=O)C1=C(COC(=O)[C@H](C)NS(=O)(=O)c2ccccc2F)NC(=O)NC1C` (stereo partly drawn) the value was 2.53%.
Turning to `OCCc1ccc(NCCc2ccco2)cc1`, the inhibition is 4%.
On to `Cc1ccc(NC(=O)Cn2sc3ccccc3c2=O)cc1`, for which the inhibition was 5.66%.
Next, `COc1cccc(NC(=O)C(Sc2nc3ccccc3c(=O)n2CC(C)C)c2ccccc2)c1` (stereo not drawn): 1.55%.
For `CC(=O)c1c(C)[nH]c(C(=O)COC(=O)c2cccc(S(=O)(=O)N(C)c3ccccc3)c2)c1C` the value was 0.686%.
Turning to `COc1ccc(-c2oc3ncn(Cc4ccco4)c(=N)c3c2-c2ccc(OC)cc2)cc1`, the inhibition was -9.5%.
Next, `O=C(N/N=C/c1ccco1)c1ccc(C(=O)N/N=C/c2ccco2)o1`: 36.6% (active); `Clc1ccc(C2=CSC3=Nc4cccc5cccc(c45)N23)cc1`: 55.4% (active).
In the case of `CCOc1ccc(NC(=O)c2ccc(NC(=O)COC(=O)c3ccc(NC(=O)CC#N)cc3)cc2)cc1`, the inhibition is 58.6% (active).
In the case of `Nc1nc(Sc2ncccc2[N+](=O)[O-])n[nH]1`, the inhibition was -26.7%.
Next, `O=C1C2C3C=CC(C4CC34)C2C(=O)N1c1nccs1` (stereo not drawn): 0.623%; `CCOc1ccc(NC(=O)c2ccc(NC(=O)C3CCCO3)cc2)cc1` (stereo not drawn): 1.59%.
Next, `Cn1c(N)c(C(=O)COC(=O)/C=C/c2ccc(OC(F)F)cc2)c(=O)n(C)c1=O`: -2.46%; `Cc1ccc(SC(CC(=O)c2ccc(C(C)(C)C)cc2)C(=O)O)cc1` (stereo not drawn): 1.42%.
Next, `O=C(Nc1nnc(CCc2ccccc2)s1)C1CCCO1` (stereo not drawn): 42.9% (active); `O=C(O)c1ccc(S(=O)(=O)c2ccccc2)s1`: 2.5%; `COc1ccc(OC)c(NC(=S)N2CCc3ccccc3C2)c1`: 0.375%.
Consider `CCCOC1CCCN(Cc2cn(C)nc2-c2ccccc2F)C1` (stereo not drawn), for which the inhibition is 5.15%.
Regarding `Cc1ccccc1C(=O)Nc1cccc(-c2nnc(SCC(=O)O)n2C)c1`, the inhibition is 3.31%.
Next, `COc1ccc(OC)c(Nc2nc3ccccc3n3cnnc23)c1`: 47.2% (active); `CC(=O)Nc1cc(-c2ccc(N3CCN(C)CC3)cc2)cn2c(-c3ccc(F)cc3)cnc12`: -43.3%; `COc1ccc(NC(=O)CN(C)C(=O)c2cc(C)oc2C)cc1`: -3.07%.
Consider `CCOc1ccc(NC(=O)c2ccc(NC(=O)CN3C(=O)C(=O)N(CC(C)C)C3=O)cc2)cc1`, for which the inhibition was 6.4%.
For `O=C(COc1ccc(Cl)cc1)Nc1ccc2oc(=O)ccc2c1` the value was 4.58%; for `COc1cccc(-c2cc3nc4c(c(N5CCC6(CC5)OCCO6)n3n2)CCCC4)c1`, 1.23%.
In the case of `O=C1NC[C@H](CCCCN2CCN(CCc3ccccc3)C(=O)C2=O)N(CC2CCCCC2)C1=O`, the inhibition was 0.562%.
For `CCCCn1c(N)c(N(CCOC)C(=O)c2cccc(S(=O)(=O)N3CCCCC3)c2)c(=O)[nH]c1=O` the value was 1.21%; for `C=CC1=C(C(=O)O)N2C(=O)[C@@H](NC(=O)/C(=N\OCC(=O)O)c3csc(N)n3)[C@H]2SC1`, 56.1% (active); for `ONC(=Nc1ccccc1)c1ccccc1Cl`, 0.653%.
For `Nc1c(Cl)cc(S(N)(=O)=O)cc1S(N)(=O)=O` the value was -2.85%; for `CCOC(=O)C1=C(C)NC(C)=C(C(=O)OCC)C1C1=COCCO1`, -7.71%.
As for `COc1nc(N(C)C)nc(N2CC(=O)N(CCNS(=O)(=O)c3ccc(C)cc3)C2=N)n1`, the inhibition was 44% (active).
For the molecule `CC(=O)N1c2ccc(S(=O)(=O)N3CCCC(C(=O)Nc4cccc(F)c4)C3)cc2CC1C` (stereo not drawn), the inhibition is 1.06%.
Take `COc1ccc(C(=O)NCc2ccccc2C)cc1S(=O)(=O)NC1CCCC1`: the inhibition was 0.24%.
On to `Cc1nc(-c2ccccc2)sc1-c1nc(-c2ccccc2)ncc1S(=O)(=O)c1ccccc1`, for which the inhibition was 56.4% (active).
As to `Cc1nc([N+](=O)[O-])c(NCCCO)n1Cc1ccccc1`, the inhibition was -1.9%.
Turning to `Nc1ccc2nc3c(=O)[nH]c(=S)[nH]c3nc2c1`, the inhibition is 92.6% (active).
On to `O=C1c2ccccc2C(=O)C1C(=O)C1CC1`, for which the inhibition is -16.1%.
Next, `S=c1[nH]nc(-c2cccs2)n1/N=C/c1cn(-c2ccccc2)nc1-c1ccc(Cl)cc1`: 41.9% (active); `NC(=S)NN=C1CCCC(C(F)(F)F)C1` (stereo not drawn): -4.43%.
In the case of `CC(=O)Nc1ccc(S(=O)(=O)N2CCC(C(=O)N[C@@H](Cc3ccccc3)C(=O)O)CC2)cc1`, the inhibition was 0.0701%.
Consider `O=C(Nc1ccccc1)c1ccccc1NC(=O)C(F)(F)F`, for which the inhibition is -1.22%.
For `CCCc1cc(=S)n2c([nH]c3ccccc32)c1C#N`, the inhibition was 45.4% (active).
For `O=C(CCC1CCCN(C(=O)c2ccc(F)c(F)c2)C1)N1CCN(c2ccccn2)CC1` (stereo not drawn) the value was 2.38%.
Next, `O=C(Nc1ccc(N2CCN(C(=O)c3cccs3)CC2)cc1)c1cccnc1Cl`: -1.91%; `CCN1CCCC1CNC(=O)Cn1cnc2ccc(S(=O)(=O)N3CCC(C)CC3)cc2c1=O` (stereo not drawn): -2.59%.
For `CCCCNC(=O)Nc1c(C)cc(SC#N)cc1C` the value was -6.49%.
With `Cc1cc(OCCCC(=O)Nc2cc(S(=O)(=O)N3CCOCC3)ccc2N2CCOCC2)ccc1Cl`, the inhibition is -3.23%.
Next, `CCCCCCC(=O)Nc1nc(C)c(-c2csc(Nc3cccc(OC)c3)n2)s1`: 40.2% (active); `O=C(COc1coc(CN2CCN(c3ccccc3)CC2)cc1=O)Nc1ccccc1F`: 0.279%.
Next, `CCC(C(=O)N1CCOCC1)n1c(C(=O)OC)cc2occc21` (stereo not drawn): 0.0718%.
`COc1ccc(-n2c(SCC(=O)NCc3cccs3)nnc2-c2ccoc2C)cc1`: the inhibition was -0.51%.
